Compounds with a hit are over-represented: about 2.8% of the library has one in this group of screens.
FEN1 inhibitor – qHTS Assay for the Inhibitors of Human Flap endonuclease 1 (FEN1); P39748; Potency, µM (top dose mostly 114 µM), most hits filed as inhibitors; Recombinant FEN1 flap cleavage, fluorescence, 15 min; hit rate 0.35% among 390,000; note: nearly all actives have a fitted effect of over 65% in size
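Quantitative HTS format: each compound was titrated, incubated with 10 nM nuclease for 15 min at room temperature, then challenged with flap substrate at 50 nM final. Signal change over 15 min gave concentration–effect curves.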
PI5P4K alpha inh – qHTS for Inhibitors of phosphatidylinositol 5-phosphate 4-kinase (PI5P4K); Phosphatidylinositol 5-phosphate 4-kinase type-2 alpha (Homo sapiens), P48426; PI5P4Kalpha enzyme, ADP-Glo luminescence, 60 min; stronger effect = lower value; max response, %; hit rate 1.2% among 330,000; active = max response of -50% or lower; inconclusive = between -30% and -50%; inactive = -30% or higher; note: value at the top dose of about 77 µM
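Luminescence from ADP-Glo served as readout of PI5P4Kalpha activity in a qHTS format. Reaction: enzyme, substrate, compound, ATP at 5 microM final, 60 min at RT.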
Pol iota inh – qHTS for Inhibitors of Polymerase Iota. DNA polymerase iota (Homo sapiens), Q9UNA4. Pol iota fluorescent replication assay, 10 min. Potency, µM (doses to about 115 µM), usual class: inhibitors. hit rate 1% among 390,000. AID 588590, 2011
Target sequence (Q9UNA4 whole entry, looked up): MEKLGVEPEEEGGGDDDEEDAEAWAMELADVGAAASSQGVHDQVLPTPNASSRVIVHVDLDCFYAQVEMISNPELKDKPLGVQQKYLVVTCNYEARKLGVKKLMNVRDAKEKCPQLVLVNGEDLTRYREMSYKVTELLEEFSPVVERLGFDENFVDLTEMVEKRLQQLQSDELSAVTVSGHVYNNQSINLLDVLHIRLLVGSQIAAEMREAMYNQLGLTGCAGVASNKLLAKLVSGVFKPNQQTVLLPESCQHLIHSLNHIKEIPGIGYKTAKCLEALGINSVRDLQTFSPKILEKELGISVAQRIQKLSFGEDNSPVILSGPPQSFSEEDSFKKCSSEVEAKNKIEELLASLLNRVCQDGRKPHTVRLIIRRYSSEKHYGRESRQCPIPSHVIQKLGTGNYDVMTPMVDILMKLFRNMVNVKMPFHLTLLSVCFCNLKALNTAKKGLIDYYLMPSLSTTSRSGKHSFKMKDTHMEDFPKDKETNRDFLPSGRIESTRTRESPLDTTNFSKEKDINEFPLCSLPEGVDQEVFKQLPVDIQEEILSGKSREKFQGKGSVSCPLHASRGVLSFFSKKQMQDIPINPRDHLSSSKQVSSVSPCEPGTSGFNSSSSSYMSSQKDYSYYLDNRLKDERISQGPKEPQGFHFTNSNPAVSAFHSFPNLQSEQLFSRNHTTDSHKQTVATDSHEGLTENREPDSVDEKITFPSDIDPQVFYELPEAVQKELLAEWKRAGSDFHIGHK
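Fluorescent replication assay read twice, at 0 min and 10 min after adding 50 nM (final) substrate. Enzyme (10 nM) and compounds were first incubated 15 min at room temperature; enzyme-free buffer wells were negative controls.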
POLB inh – qHTS Assay for Inhibitors of DNA Polymerase Beta; Pol beta primer extension/strand displacement, fluorescence kinetic; Potency, µM (highest dose often 114 µM), most hits filed as inhibitors; hit rate 1.3% among 340,000; AID 485314, 2010
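Homogeneous kinetic assay of primer extension and strand displacement by 10 nM Pol beta, preincubated 15 min at room temperature with compound before 50 nM substrate (final) was added. Read at 0 and 10 min; four-parameter Hill fit.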
POLK inh – qHTS for Inhibitors of Polymerase Kappa | purified Pol kappa, fluorescent DNA synthesis assay, 10 min | DNA polymerase kappa (Homo sapiens), Q9UBT6 | Potency, µM (titrated, usually from 107 µM), hits mostly inhibitors | hit rate 0.53% among 400,000 | AID 588579, 2011
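10 nM Pol kappa was preincubated with compounds for 15 min at room temperature. Reaction started with 50 nM (final) substrate. Fluorescence read kinetically at 0 and 10 min.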
Pol eta inh – qHTS for Inhibitors of Polymerase Eta | Potency, µM (series often up to 114 µM), hits mostly inhibitors | AID 588591, 2011 | recombinant Pol eta, fluorescent DNA replication assay | hit rate 1.2% among 390,000
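Pol eta (10 nM) was preincubated with compounds for 15 min at room temperature, after which fluorescent replication substrate (50 nM final) was added to start the reaction. Fluorescence was read kinetically at 0 and 10 min.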
Of the large screens only hits and unclear results are named; the others gave an inactive call. Unless noted, calls come from the whole dose curve; as a rule, active = well fitted curve in the direction sought with a large enough effect; inconclusive = small, poorly fitted or top-dose-only effect, or another doubt; inactive = no such curve, though single readings can be large; an effect the other way counts as inactive or inconclusive.

NC(N)=NN=C(/C=C/c1ccc([N+](=O)[O-])o1)/C=C/c1ccc([N+](=O)[O-])o1	none (no result: FEN1 inhibitor, PI5P4K alpha inh, Pol iota inh, POLB inh, Pol eta inh)
CCCc1nn2c(=O)cc(COC(=O)c3ccccc3NC(=O)COc3ccccc3F)nc2s1	none (no result: PI5P4K alpha inh)
Cc1ccc2nc(-c3ccc(N=Nc4cc(S(=O)(=O)O)c5ccccc5c4O)cc3)sc2c1S(=O)(=O)O	FEN1 inhibitor 7.1µM, Pol iota inh 25µM, POLK inh 20µM (no result: PI5P4K alpha inh, POLB inh, Pol eta inh)
COc1ccc(C)cc1NC(=O)c1cccc(-c2ccc(OC(C)=O)cc2)c1	none
O=C(COc1ccc(Cl)cc1)Nc1cc(S(=O)(=O)N2CCCCC2)ccc1N1CCCCC1	none
O=Cc1cccn1-c1c(C(=O)O)cnn1-c1ccccc1	none
O=C(NCc1ccc(Cl)cc1)C(=O)NCC(c1cccnc1)N1CCN(c2ccccc2)CC1 (stereo unspecified)	none (no result: PI5P4K alpha inh)
Cc1ccc(C(=O)Oc2ccc(/C=C3\C(=N)N4N=C(N5CCOCC5)SC4=NC3=O)cc2)cc1	PI5P4K alpha inh inconclusive, Pol iota inh inconclusive, POLK inh inconclusive
Cc1c(Cl)cccc1NC(=S)N1CCN(C(=O)c2ccco2)CC1	POLB inh 79.4µM
COC(=O)C1=C(C)N(CCCCCC(=O)O)C(=O)NC1c1ccccc1 (stereo unspecified)	Pol iota inh inconclusive (no result: POLB inh)
C=CCN1C(=O)/C(=C2/Sc3ccccc3N2CC)SC1=S	POLB inh inconclusive
Cn1c(SCC(=O)N/N=C/c2ccco2)nc2ccccc21	none
CCCOc1ccc(N)cc1N	FEN1 inhibitor inconclusive, PI5P4K alpha inh -65, Pol iota inh inconclusive, POLB inh inconclusive, Pol eta inh inconclusive
Cc1ccc(O)c(C(=O)c2cc(C#N)c(=O)n(-c3nccs3)c2)c1	PI5P4K alpha inh inconclusive, Pol iota inh inconclusive, POLB inh 25µM, Pol eta inh 40µM
CN(CC(=O)Nc1ccc(Cl)c(C(F)(F)F)c1)C(=O)Cn1cc([N+](=O)[O-])ccc1=O	PI5P4K alpha inh inconclusive, Pol eta inh 79µM (no result: POLB inh)
CCCCCCCCNc1ccc(/C=C/c2ccnc3ccccc23)cc1	Pol iota inh inconclusive, POLK inh inconclusive (no result: PI5P4K alpha inh, POLB inh, Pol eta inh)
O=C(O)c1cccc(N2C(=O)c3ccc(Oc4ccc(Cl)cc4)cc3C2=O)c1	POLB inh 89µM
O=C(COc1ccccc1[N+](=O)[O-])Nc1cc(Cl)ccc1C(=O)O	PI5P4K alpha inh -54.8
COc1ccc2nc(NC(=O)c3nc(SCc4ccccc4F)ncc3Cl)sc2c1	POLK inh inconclusive (no result: PI5P4K alpha inh)
N#Cc1ccccc1NC(=O)C(=O)NCCc1csc(-c2ccc(C(F)(F)F)cc2)n1	none (no result: PI5P4K alpha inh)
Cc1ccc(/C=C/C(=O)O)cc1S(=O)(=O)N1CCCc2ccccc21	PI5P4K alpha inh -90
CC(C)(C)n1ncc2c(=O)n(Cc3cccc(Oc4ccccc4)c3)cnc21	none (no result: PI5P4K alpha inh, POLB inh, Pol eta inh)
Cc1ccc(/C=C2\SC(=S)N(CCC(=O)NNC(=O)c3ccc(O)cc3)C2=O)cc1	none
Nn1c(=S)[nH]c2sc3c(c2c1=O)CCCC3	PI5P4K alpha inh -70 (no result: POLB inh)
O=C(O)c1c(-c2ccccc2)oc2ccc(O)cc12	Pol eta inh inconclusive
CCC12CN3CC(C)(CN(C1)C3c1c[nH]c3ccc(OC)cc13)C2=O (stereo unspecified)	none (no result: PI5P4K alpha inh)
Cc1cc(NC(=O)COc2cccc3cccnc23)no1	POLB inh 32µM (no result: FEN1 inhibitor, PI5P4K alpha inh, Pol iota inh, POLK inh, Pol eta inh)
O=C(O)c1ccc2c(c1)C(=O)N(CCc1c[nH]c3ccccc13)C2=O	PI5P4K alpha inh -69
Cc1ccc(Cl)cc1NC(=O)Cn1ncc2c(C)n(Cc3ccccc3F)c(C)c2c1=O	Pol iota inh inconclusive, POLB inh 13µM, Pol eta inh inconclusive (no result: PI5P4K alpha inh)
O=S(=O)(c1ccc(Oc2ccc(-c3nnco3)cc2)nc1)N1CCC(Cc2ccccc2)CC1	POLB inh inconclusive, Pol eta inh 45µM
O=C1c2ccccc2C(=O)N1CCc1ccccc1	none (no result: POLB inh)
CCc1ccc(NC(=O)c2ccc3c(c2)C(=O)N(Cc2ccco2)C3=O)cc1	PI5P4K alpha inh inconclusive, Pol iota inh inconclusive, POLB inh 20µM, POLK inh 50µM, Pol eta inh 20µM
N/C(=N\OS(=O)(=O)c1ccccc1)c1ccncc1	Pol iota inh 20µM
COc1ccc(/C=N/NC(=O)c2[nH]nc3c2CCc2ccccc2-3)cc1OC	FEN1 inhibitor inconclusive, POLB inh 11µM, POLK inh inconclusive, Pol eta inh inconclusive
O=Cc1ccc(OCc2nnsc2Cl)cc1	none
CCN(CC)S(=O)(=O)c1cccc(C(=O)Nc2ccccc2C(=O)Nc2ccc(OC)cc2)c1	none (no result: PI5P4K alpha inh)
CN1C(=O)C(C)(C)c2cc(S(=O)(=O)N3CCN(c4ccccc4F)CC3)ccc21	none
Oc1cccc(Nc2c3ccccc3nc3ccccc23)c1	FEN1 inhibitor inconclusive, Pol iota inh inconclusive, POLB inh inconclusive
Cc1ccc(C(=O)C2=C(O)C(=O)N(Cc3ccco3)C2c2cccc(Br)c2)o1 (stereo unspecified)	POLB inh 79µM
Cc1ccc(NC(=O)COC(=O)/C=C/c2ccc(Br)o2)cc1S(=O)(=O)N(C)C	Pol iota inh 44.7µM, POLK inh inconclusive
CN(C)S(=O)(=O)c1cccc(NC(=O)COC(=O)c2ccc(Br)o2)c1	FEN1 inhibitor inconclusive
CN(CC(=O)Nc1ccccc1C(F)(F)F)C(=O)CCc1nc2sc3c(c2c(=O)[nH]1)CCCC3	Pol iota inh inconclusive, POLB inh inconclusive, Pol eta inh 44.7µM
Cc1cc(C)c(CN2CCN(C(=O)Cn3cnc4c(OCc5ccccc5)ncnc43)CC2)c(C)c1	none (no result: POLB inh)
Cc1ccc(N2CC(NC(=O)c3ccccc3Br)CC2=O)cc1 (stereo unspecified)	none (no result: PI5P4K alpha inh)
